Measurements from PubChem BioAssay AID504652 (National Center for Advancing Translational Sciences (NCATS), 2011).
Out of some 360,000 compounds screened, about 11,000 (3.1%) were called active. The list comes from a sample in which actives are over-represented; it also holds similar structures and randomly drawn compounds. A number with no mark means an inactive call. No stated cut-off is given here; in the data, active means activity change below about -30%; inactive means the rest.

Target: D(1A) dopamine receptor (Homo sapiens) (UniProt P21728)
Sequence (P21728 whole entry, looked up): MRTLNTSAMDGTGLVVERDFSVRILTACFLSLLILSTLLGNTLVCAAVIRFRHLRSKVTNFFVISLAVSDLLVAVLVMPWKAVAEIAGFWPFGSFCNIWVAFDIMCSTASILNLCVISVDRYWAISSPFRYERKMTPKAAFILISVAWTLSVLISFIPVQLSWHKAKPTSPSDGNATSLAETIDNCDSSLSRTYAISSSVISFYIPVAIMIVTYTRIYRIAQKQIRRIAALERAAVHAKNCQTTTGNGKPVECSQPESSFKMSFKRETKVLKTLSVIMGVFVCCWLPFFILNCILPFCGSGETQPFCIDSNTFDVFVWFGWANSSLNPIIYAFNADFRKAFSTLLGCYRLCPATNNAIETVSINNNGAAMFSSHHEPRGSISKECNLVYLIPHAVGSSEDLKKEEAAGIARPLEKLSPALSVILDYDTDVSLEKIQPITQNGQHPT
Assay: Antagonist of Human D 1 Dopamine Receptor: qHTS
Details: HEK293 TREx D1 cells, calcium flux, dopamine EC80; at 10 µM; stronger effect = lower value
Outline: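 Using tetracycline-induced force-coupled D1 Hek293 cells and a calcium dye, signals were followed for 180 s after compound, then for 180 s after EC80 dopamine, to detect inhibitors.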
On the % scale 0 is the no-effect control and ±100 the full control effect.

Row | Structure (SMILES) | activity change, negative = inhibition
1 | Cc1cccc(NC(=O)c2nnn(CC(=O)Nc3ccc(C(C)C)cc3)c2N)c1C | 5.98%
2 | CCCCCOC(=O)NCCOC(=O)Nc1ccc(C(=O)OCC)cc1 | -34.7% (active)
3 | COc1ccc(N2CCN(C(=O)C3CCCN(C(=O)c4cc5sccc5n4C)C3)CC2)cc1 (stereo not drawn) | -16.9%
4 | COc1ccc(-n2ccnc(NCCc3ccc(Cl)cc3)c2=O)cc1OC | -3.67%
5 | CCOC(=O)c1cccc(NC(=O)C(Cc2ccccc2)NS(=O)(=O)c2cccc3nsnc23)c1 (stereo not drawn) | -3.2%
6 | Cc1cccc(-c2nnc(SCC(=O)N3CCCc4ccccc43)o2)c1 | -12.2%
7 | COc1ccc(S(=O)(=O)NCc2cccn2Cc2cccc(C)c2)cc1Cl | -21.8%
8 | COc1ccc(-n2ccn(CC(=O)Nc3ccc(C)c(C)c3)c(=O)c2=O)cc1OC | -0.573%
9 | CONC(=O)c1cc(OCC(F)(F)F)ccc1OCC(F)(F)F | 8%
10 | CCn1nc(C)c(NC(=O)/C=C/c2ccc(OC)c(COc3ccc(Br)cc3)c2)c1C | -39.8% (active)
11 | CCOC(=O)N1CCN(CC(=O)c2ccc3c(c2)CCN3)CC1 | -32.2% (active)
12 | CN(C(=O)c1cccc(OC2CCN(S(=O)(=O)N(C)C)CC2)c1)C1CCOC1 (stereo not drawn) | -17.2%
13 | O=C(CSc1nccn1-c1ccc(F)cc1)Nc1cccc2ccccc12 | 43.1%
14 | COc1ccc(N(CC(=O)NCCc2ccc(Cl)cc2)S(=O)(=O)c2c(C)nn(C)c2C)cc1 | -19.7%
15 | CCCC12CN3CC(CCC)(CN(C1)C3c1c[nH]c3ccc(OC)cc13)C2=O (stereo not drawn) | -7%
16 | Cc1c(NC(=O)CCCOc2ccccc2)cccc1[N+](=O)[O-] | 0.202%
17 | COc1cc(C(=O)N/C(=C\c2cn(C)c3ccccc23)C(=O)N2CCOCC2)cc(OC)c1OC | -33.6% (active)
18 | COc1ccc(CNCCCO)cc1OC | 14.1%
19 | Cc1ccc(C)c(Cn2c(=O)n(CCC(=O)NCc3ccc4c(c3)OCO4)c(=O)c3sccc32)c1 | -5.56%
20 | COc1ccc(C(=O)OCC(=O)Nc2cccc(C(C)=O)c2)cc1OC | -4.31%
21 | COc1ccc(CCn2cc3c(c2-c2ccc(Br)cc2)c(=O)n(C)c(=O)n3C)cc1OC | 2.27%
22 | C#CCOCCOCCOCCNc1nc(N2CCN(C(=O)CCCCCCCCCCNC(=O)[C@H]([C@@H](C)CC)n3cc(CCCCN=C(N)N)nn3)CC2)nc(N2CCN(C(=O)CCCCCCCCCCNC(=O)[C@H](CO)n3cc(CCCSC)nn3)CC2)n1 | 6.53%

Row | Structure (SMILES) | activity change, negative = inhibition
23 | CCc1ccccc1NC(=O)Cn1c(=O)n(CC2CCC(C(=O)NCCc3ccccc3)CC2)c(=O)c2ccccc21 (stereo not drawn) | 9.85%
24 | O=C(CSc1nc2nccnc2c(=O)n1CCc1c[nH]c2ccccc12)Nc1ccccc1F | -39.8% (active)
25 | CCCCc1ccc(NC(=O)NCc2cccnc2)cc1 | 19%
26 | COc1ccc(N2CCN(C(=O)c3c(C)oc4nc(C)nc(N5CCCC5)c34)CC2)cc1 | -1.85%
27 | O=C(Cc1ccc(Cl)cc1)NCc1nc(-c2ccccc2)no1 | -12.9%
28 | Cc1ccc2[nH]cc(CCNC(=O)C3CCCCC3)c2c1 | -23.8%
29 | O=S(=O)(NC1CCCCC1)c1ccc(F)c2ccccc12 | -32.8% (active)
30 | COc1ccccc1NC(=O)C1=C(C)Nc2ncnn2C1c1sccc1C (stereo not drawn) | 2.71%
31 | CC1=Nc2cc(C(=O)NCc3ccc(C)cc3)ccc2Sc2ccc(Cl)cc21 | 4.46%
32 | CC(C)(C)OC(=O)N1CCC(c2c(C(=O)Nc3ccc4c(c3)OCO4)cnn2-c2ccccc2)CC1 | 1.48%
33 | Cc1ccc(C(=O)Nc2ccc(C(=O)O)cc2)cc1S(=O)(=O)Nc1ccccc1 | 1%
34 | CC(=O)N1CCN(c2ccc(NCc3ccc(C(C)C)cc3)cc2)CC1 | -50.6% (active)
35 | CCOC(=O)c1cc2c(=O)n3ccccc3nc2n(CC2CCCO2)c1=NC(=O)c1ccccc1F (stereo not drawn) | 7.85%
36 | CCC(=O)N1CCc2cc(Br)cc(S(=O)(=O)NCc3ccc(Cl)cc3)c21 | 4.98%
37 | CCOC(=O)c1cc2c(=O)n3ccccc3nc2n(CC2CCCO2)c1=NC(=O)c1ccc(C(C)(C)C)cc1 (stereo not drawn) | -30.2% (active)
38 | Cc1ccc(S(=O)(=O)CCC(=O)Nc2nnc(CC(C)C)s2)cc1 | 6.37%
39 | COc1cccc(NC(=O)N(Cc2cn(C)c3ccccc23)C2CCCCCC2)c1 | 17.7%
40 | O=C(NCc1cccnc1)C(=O)NCC(c1cccnc1)N1CCN(c2ccccc2)CC1 (stereo not drawn) | 2.98%
41 | Nn1c(SCC(=O)NC(=O)NC2CCCC2)nnc1-c1ccccc1F | -31.8% (active)
42 | COc1ccc(C2C(=O)N(C3CCCCCC3)CC(=O)N2CCc2ccc(Cl)cc2)cc1OC (stereo not drawn) | 6.57%
43 | COc1ccc(-c2onc(C)c2C)cc1S(=O)(=O)NCc1cccs1 | -23.8%
